# Reference: ChEMBL document CHEMBL3988442, “University of Dundee, Small-Polar-MMV Screening Library” (2021)
# For some of these results: Results with a measured potency or affinity are listed apart.
# What was measured:
# Set-up in all cases: scale not given: direction of the effect not stated beside the values
# [1] = molecular target: Protein translocase subunit SecA (Escherichia coli (strain K12)) (UniProt P10408); assay: Assay to Identify E. coli SecA ATPase Inhibitors; type: functional; conditions: 30 µM
# Chain of Protein translocase subunit SecA (Escherichia coli (strain K12)) (P10408 whole entry): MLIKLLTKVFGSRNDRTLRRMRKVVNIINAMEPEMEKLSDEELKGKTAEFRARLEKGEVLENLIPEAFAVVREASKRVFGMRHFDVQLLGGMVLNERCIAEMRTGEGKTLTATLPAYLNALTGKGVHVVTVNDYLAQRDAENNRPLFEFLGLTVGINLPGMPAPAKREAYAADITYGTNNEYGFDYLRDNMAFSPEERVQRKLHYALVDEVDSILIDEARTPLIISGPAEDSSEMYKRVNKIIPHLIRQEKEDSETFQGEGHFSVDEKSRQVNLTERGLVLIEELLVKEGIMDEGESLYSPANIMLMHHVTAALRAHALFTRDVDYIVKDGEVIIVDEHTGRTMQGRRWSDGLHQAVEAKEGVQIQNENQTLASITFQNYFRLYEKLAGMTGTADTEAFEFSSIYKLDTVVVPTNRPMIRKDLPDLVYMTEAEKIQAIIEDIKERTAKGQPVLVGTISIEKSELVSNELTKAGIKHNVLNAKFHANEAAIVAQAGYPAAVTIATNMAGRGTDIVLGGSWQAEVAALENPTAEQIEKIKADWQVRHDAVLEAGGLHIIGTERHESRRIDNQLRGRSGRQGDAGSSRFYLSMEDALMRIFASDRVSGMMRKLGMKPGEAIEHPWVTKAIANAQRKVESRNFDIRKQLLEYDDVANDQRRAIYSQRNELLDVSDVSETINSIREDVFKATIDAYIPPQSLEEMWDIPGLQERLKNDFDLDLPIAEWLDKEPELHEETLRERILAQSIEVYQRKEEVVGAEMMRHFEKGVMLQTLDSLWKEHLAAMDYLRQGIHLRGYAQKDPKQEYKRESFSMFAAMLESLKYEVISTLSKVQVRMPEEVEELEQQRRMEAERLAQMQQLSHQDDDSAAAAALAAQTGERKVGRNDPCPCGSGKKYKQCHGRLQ
# [2] = molecular target: T1, Ubiquitin-activating enzyme e1, putative (Leishmania donovani (strain BPK282A1)) (UniProt E9BSI1); assay: Leishmania donovani Ubiquitin Activating Enzyme (LdE1); type: functional; conditions: 30 µM
# T1 sequence (whole entry): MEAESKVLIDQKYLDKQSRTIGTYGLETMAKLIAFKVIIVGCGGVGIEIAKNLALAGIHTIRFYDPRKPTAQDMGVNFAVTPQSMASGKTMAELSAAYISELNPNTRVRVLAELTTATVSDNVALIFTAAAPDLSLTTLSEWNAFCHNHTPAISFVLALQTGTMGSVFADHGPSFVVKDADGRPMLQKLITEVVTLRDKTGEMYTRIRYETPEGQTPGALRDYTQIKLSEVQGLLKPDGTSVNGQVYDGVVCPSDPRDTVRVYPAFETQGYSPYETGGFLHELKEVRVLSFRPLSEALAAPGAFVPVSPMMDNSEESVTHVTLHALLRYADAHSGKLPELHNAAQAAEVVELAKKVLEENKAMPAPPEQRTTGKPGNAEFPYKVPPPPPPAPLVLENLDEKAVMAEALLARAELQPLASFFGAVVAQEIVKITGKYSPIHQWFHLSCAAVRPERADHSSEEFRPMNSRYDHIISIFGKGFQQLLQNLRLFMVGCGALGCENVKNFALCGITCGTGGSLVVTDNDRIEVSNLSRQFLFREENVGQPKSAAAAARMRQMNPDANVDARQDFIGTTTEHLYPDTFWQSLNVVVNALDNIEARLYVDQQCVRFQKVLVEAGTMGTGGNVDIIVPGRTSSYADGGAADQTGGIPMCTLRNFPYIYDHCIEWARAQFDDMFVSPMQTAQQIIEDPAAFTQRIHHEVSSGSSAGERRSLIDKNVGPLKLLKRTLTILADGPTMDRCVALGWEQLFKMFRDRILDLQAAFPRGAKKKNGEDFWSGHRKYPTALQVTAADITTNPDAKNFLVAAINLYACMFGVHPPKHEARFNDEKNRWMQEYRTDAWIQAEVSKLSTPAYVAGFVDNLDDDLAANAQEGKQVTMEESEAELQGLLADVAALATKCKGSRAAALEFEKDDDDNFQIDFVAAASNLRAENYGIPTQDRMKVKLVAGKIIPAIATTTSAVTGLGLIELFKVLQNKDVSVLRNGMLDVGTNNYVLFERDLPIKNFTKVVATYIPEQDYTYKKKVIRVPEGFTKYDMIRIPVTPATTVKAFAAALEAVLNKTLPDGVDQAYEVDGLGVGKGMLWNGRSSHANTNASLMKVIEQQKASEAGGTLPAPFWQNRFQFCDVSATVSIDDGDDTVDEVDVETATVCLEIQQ
# [3] = molecular target: T2, Aspartate--tRNA(Asp/Asn) ligase (Mycobacterium tuberculosis (strain ATCC 25618 / H37Rv)) (UniProt P9WFW3); assay: Assay for Asp RNA synthetase-1 from Mycobacterium tuberculosis; type: functional; conditions: 30 µM; note: in the data most compounds retested in dose-response had high values
# T2 sequence (whole entry): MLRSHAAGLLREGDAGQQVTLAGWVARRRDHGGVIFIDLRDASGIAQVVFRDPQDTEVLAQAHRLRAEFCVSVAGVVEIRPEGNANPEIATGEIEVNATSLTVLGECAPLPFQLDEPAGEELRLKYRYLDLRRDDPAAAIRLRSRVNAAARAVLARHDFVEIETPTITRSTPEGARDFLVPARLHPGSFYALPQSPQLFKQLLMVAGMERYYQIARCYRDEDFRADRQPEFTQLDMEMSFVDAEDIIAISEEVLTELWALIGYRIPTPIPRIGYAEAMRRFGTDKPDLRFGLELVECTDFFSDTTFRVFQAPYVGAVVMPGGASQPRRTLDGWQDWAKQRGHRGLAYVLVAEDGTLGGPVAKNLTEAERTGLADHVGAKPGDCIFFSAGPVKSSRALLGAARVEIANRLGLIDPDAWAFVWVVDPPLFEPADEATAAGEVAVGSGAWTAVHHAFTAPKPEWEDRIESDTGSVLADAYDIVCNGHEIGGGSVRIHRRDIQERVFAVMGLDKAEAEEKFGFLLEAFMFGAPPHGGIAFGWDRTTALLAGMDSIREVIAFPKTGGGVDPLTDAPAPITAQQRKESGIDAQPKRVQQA
# [4] = molecular target: AMP-activated protein kinase, AMPK (Homo sapiens) (UniProt P54646+O43741+P54619+Q9UGJ0+Q9Y478+Q13131+Q9UGI9); assay: AMP-dependent Kinase enzyme assay. An in vitro enzyme assay that detects ADP turnover that is directly proportional to AMPK activity. This uses naive AMPK that is activated during the assay with MK-8722; type: functional; conditions: 30 µM
# [5] = molecular target: Sialic acid-binding Ig-like lectin 9 (Homo sapiens) (UniProt Q9Y336); assay: Hs-Siglec9 ALPHAscreen SOP 20170721; conditions: 10 µM
# Chain of Sialic acid-binding Ig-like lectin 9 (Homo sapiens) (Q9Y336 whole entry): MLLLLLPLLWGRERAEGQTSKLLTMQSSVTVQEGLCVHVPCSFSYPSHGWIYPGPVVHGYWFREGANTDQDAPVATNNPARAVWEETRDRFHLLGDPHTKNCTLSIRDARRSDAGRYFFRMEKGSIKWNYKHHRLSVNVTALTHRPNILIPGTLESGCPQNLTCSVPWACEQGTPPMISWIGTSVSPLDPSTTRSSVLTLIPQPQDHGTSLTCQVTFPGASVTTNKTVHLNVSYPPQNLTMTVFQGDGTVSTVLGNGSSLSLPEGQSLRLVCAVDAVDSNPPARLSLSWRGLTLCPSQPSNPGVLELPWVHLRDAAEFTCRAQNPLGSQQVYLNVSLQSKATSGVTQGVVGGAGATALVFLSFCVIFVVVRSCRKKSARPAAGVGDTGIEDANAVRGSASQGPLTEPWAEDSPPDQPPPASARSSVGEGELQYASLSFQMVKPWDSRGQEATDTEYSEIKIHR
# Trypanosoma cruzi = assay: Trypanosoma cruzi phosphomannomutase and mannose-1-phosphate guanylyltransferase assay; type: functional; conditions: 10 µM
# [6] = molecular target: T3, Arginase-2, mitochondrial (Homo sapiens) (UniProt P78540); assay: in vitro enzyme assay to detect the production of urea directly proportional to the activity of Arginase II; type: functional; conditions: 33.3 µM; note: in the data most compounds retested in dose-response had high values
# T3 sequence (whole entry): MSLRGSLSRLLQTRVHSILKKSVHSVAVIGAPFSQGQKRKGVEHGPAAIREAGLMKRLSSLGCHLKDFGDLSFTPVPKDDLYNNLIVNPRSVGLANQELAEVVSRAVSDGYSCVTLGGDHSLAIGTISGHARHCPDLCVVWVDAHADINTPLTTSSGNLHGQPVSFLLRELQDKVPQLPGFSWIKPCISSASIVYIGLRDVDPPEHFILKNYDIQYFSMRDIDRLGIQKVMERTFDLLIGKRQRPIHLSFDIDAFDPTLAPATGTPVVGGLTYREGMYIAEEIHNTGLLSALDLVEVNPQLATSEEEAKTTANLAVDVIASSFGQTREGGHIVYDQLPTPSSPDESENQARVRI
# [7] = molecular target: T4, Proteasome subunit beta (Trypanosoma cruzi) (UniProt O96673); assay: Trypanosoma cruzi proteasome chymotrypsin-like activity (TcProtChymo) assay.; note: in the data most compounds retested in dose-response had high values; type: functional; conditions: 9.37 µM
# T4 sequence (whole entry): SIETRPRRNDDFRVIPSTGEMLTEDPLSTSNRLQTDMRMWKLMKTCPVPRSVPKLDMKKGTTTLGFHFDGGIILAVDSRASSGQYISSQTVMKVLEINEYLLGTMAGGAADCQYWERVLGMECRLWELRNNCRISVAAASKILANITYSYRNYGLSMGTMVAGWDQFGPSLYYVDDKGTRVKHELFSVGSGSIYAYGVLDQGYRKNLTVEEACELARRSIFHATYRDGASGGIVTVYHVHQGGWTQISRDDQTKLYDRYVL
# Homo sapiens = species: Homo sapiens; assay: To identify inhibition of the IFN signalling (Jak-Stat) pathway via expression of an eGFP reporter gene under the control of an IFN-stimulated response element (ISRE) containing MxA promoter.; type: functional; conditions: 30 µM
# [8] = molecular target: Shiga toxin 2 (Escherichia coli O157:H7) (UniProt P09385+P09386); assay: E. coli 0.157:H7 Shiga Toxin SOP - stx2 screening assay; type: functional; conditions: 30 µM
# [9] = molecular target: T5, Tyrosyl-tRNA synthetase, putative (Trypanosoma cruzi (strain CL Brener)) (UniProt Q4DSP6); assay: Trypanosoma cruzi tyrosyl tRNA synthetase (TcYRS) _High Tyrosine SOP; type: functional; conditions: 30 µM; note: in the data most compounds retested in dose-response had high values
# T5 sequence (whole entry): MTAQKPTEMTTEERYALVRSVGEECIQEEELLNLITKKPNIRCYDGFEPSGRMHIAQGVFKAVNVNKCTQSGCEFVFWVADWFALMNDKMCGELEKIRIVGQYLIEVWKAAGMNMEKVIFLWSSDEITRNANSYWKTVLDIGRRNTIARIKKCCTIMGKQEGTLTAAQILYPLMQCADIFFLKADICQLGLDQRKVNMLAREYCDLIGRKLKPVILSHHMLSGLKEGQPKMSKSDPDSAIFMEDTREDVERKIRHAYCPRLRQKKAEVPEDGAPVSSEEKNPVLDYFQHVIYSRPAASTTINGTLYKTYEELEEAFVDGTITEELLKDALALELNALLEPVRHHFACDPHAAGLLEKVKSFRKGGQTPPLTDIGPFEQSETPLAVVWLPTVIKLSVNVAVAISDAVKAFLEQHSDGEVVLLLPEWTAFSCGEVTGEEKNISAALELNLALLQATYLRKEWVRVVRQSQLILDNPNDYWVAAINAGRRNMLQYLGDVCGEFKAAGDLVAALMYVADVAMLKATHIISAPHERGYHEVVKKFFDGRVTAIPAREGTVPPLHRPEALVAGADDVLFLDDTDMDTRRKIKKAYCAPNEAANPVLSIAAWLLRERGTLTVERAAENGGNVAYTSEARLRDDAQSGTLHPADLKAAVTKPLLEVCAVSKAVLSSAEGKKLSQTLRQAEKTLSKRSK
# [10] = molecular target: T5, Tyrosyl-tRNA synthetase, putative (Trypanosoma cruzi (strain CL Brener)); assay: Trypanosoma cruzi tyrosyl tRNA synthetase (TcYRS) SOP; type: functional; conditions: 30 µM
# [11] = molecular target: Chromo domain-containing protein 1 (Saccharomyces cerevisiae (strain ATCC 204508 / S288c) (Baker's yeast)) (UniProt P32657); assay: ScCHD-1 Enzyme Inhibition Assay; type: functional; conditions: 30 µM; note: in the data most compounds retested in dose-response had high values
# Chain of Chromo domain-containing protein 1 (Saccharomyces cerevisiae (strain ATCC 204508 / S288c) (Baker's yeast)) (P32657 whole entry, the tested form may be a part): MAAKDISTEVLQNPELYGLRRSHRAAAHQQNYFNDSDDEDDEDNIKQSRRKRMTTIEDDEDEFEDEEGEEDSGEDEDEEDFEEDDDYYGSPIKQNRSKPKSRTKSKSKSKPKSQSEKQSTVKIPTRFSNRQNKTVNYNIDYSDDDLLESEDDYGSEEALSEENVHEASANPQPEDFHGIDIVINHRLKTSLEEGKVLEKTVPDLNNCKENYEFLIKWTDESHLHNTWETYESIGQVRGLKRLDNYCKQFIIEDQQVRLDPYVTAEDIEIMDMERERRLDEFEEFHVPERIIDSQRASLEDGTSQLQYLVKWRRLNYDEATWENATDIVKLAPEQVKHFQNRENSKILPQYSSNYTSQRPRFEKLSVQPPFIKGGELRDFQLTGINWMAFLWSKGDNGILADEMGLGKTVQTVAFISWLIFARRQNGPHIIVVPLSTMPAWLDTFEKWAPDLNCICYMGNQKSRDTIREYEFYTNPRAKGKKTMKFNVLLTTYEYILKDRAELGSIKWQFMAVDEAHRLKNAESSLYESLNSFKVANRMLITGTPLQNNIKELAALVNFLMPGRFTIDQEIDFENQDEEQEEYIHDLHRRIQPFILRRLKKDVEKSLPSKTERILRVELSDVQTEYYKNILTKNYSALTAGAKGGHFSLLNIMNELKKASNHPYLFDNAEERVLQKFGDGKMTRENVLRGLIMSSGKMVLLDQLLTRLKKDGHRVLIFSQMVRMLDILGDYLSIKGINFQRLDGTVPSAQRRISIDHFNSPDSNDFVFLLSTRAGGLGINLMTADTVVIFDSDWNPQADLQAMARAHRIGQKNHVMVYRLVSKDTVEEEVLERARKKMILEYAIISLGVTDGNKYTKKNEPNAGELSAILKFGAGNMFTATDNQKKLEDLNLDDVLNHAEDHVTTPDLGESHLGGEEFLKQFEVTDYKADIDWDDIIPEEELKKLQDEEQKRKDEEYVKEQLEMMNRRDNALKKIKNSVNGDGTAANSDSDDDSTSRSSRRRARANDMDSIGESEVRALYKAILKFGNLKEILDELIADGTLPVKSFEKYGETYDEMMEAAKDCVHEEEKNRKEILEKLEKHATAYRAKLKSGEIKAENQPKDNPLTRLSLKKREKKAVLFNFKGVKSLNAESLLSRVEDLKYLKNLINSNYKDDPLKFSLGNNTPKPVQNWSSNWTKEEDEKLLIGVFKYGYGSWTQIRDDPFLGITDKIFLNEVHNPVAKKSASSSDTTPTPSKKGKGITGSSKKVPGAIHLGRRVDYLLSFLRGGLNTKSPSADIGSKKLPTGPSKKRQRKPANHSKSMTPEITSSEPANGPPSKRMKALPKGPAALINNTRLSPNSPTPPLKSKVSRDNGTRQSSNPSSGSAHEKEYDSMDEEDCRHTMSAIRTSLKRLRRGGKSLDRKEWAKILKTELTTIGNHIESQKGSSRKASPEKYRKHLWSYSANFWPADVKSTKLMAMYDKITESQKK
Structure (SMILES),Percent Effect [1],Percent Effect [2],Percent Effect [3],Percent Effect [4],Percent Effect [5],Percent Effect (Trypanosoma cruzi),Percent Effect [6],Percent Effect [7],Percent Effect (Homo sapiens),Percent Effect [8],Percent Effect [9],Percent Effect [10],Percent Effect [11]
CCN1CCC2(COCc3cnc(NCC4CC4)nc32)C1 (stereo not given),1.53%,0%,0.296%,-4.7%,2.85%,5.95%,-2%,3.68%,18.1%,-28.9%,0%,8.64%,-0.871%
COCc1cncc2c1CCN(Cc1ccccn1)C2,-5.11%,5.41%,3.14%,-2.9%,-3.72%,-0.391%,4.58%,14.4%,2.95%,-55.7%,14.8%,23.2%,1.79%
COc1ccc(-c2n[nH]cc2C2SCC(=O)Nc3[nH]ncc32)cc1 (stereo not given),-3.63%,0%,0.479%,21.7%,3.15%,-3.41%,-17.8%,14.9%,16.2%,-3.31%,2.13%,7.79%,0.161%
CNC(=O)c1ccc2c(c1)C1(CCN(CC(C)C)CC1)C(=O)N2,-7.23%,5.41%,3.94%,-0.561%,-0.632%,-4.2%,0.248%,3.52%,3.77%,7.05%,4.3%,11.1%,-2.94%
c1ccc(CN2CCO[C@H]3[C@H](OCCN4CCCC4)CC[C@@H]32)nc1,-1.73%,-2.67%,0.641%,2.45%,8.64%,-2.7%,-53.2%,-0.855%,-6.91%,-16.4%,4.17%,5%,0.266%
Cc1nnc(N2CCCC3(CN(Cc4ccncc4)CCO3)C2)o1 (stereo not given),3.96%,5.48%,-2.96%,0.217%,8.21%,-4.76%,-2%,20.3%,6.92%,-16.9%,4.17%,16.1%,0.771%
Cc1cccc(CN2C[C@@H]3CCCO[C@@H]3[C@H](NS(C)(=O)=O)C2)n1,-4.89%,21.3%,4.75%,-6.76%,-3.19%,5.99%,-50.4%,11.1%,-3.89%,-20.3%,7.29%,25%,-7.06%
CCN(CC)C(=O)c1ccc(NC(=O)CNc2ccc(F)cc2Cl)cc1,-1.29%,10.5%,5.36%,5.61%,3.25%,2.04%,0%,16.6%,-29.3%,-38.1%,9.57%,15.6%,-3.17%
O=C(c1cscn1)N1CCN2C[C@H](OCc3cccnc3)C[C@H]2C1,4.53%,16%,2.54%,2.68%,-10.9%,-9.05%,6.76%,12.1%,0.411%,-22.2%,5.32%,3.85%,1.28%
O=C1N(c2cncnc2)CCC12CCCN(Cc1ccccn1)C2 (stereo not given),-4%,5.2%,3.89%,3.31%,8.64%,-1.28%,2.76%,2.5%,-1.38%,-38.2%,4.3%,8.64%,0.251%
